Laboratory results reported in the supplement of paper PMC11417369.
The full ranking holds about 25,000 sequences; the median of “ln(normalized median fluorescence intensity)” is about 7.1, and the highest 2% start at about 10. Only a selection was taken, and the highest values are over-represented in it overall.

Tested on: PfSIP2 AP2 domain 1 (GST-tagged)
Test: gcPBM binding intensity (ln(normalized median fluorescence intensity)); higher = stronger DNA binding
Summary of the method: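 Using an Agilent 4 × 180k array, primer-extended double-stranded 36-bp intergenic genomic probes and negative controls were exposed for 1 h to GST-fused P. falciparum DNA-binding domains expressed in E. coli. Binding was carried out in 1× PBS with 1% milk, 0.2 mg/ml BSA, 0.5% salmon testes DNA and 0.03% Triton X-100, and protein was detected with Alexa488 anti-GST antibody and a 488 nm scan. Binding intensity is the highest Masliner-normalised natural-log median intensity across replicate spots of either probe orientation.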

Sequence | gcPBM binding intensity (ln)
TAAGAAATTGAGCGCACACATACATCTGTGGGATGG [CACACA_site1548] | 6.71
AATCAAAGCCCACATACACACACATATATATATATA [CACACA_site7987] | 9.39
ATAATTATATGATGAGTGCACAATAAAAATATCGTT [GTGCAC_site9920] | 10.7
ATGAATATAATGAAGTGTACATAAAAATAATAAATA [XGTACX_site2481] | 7.11
CCCTATATAAATAGCTGTACATTTGAACATGTTCAG [XGTACX_site2187] | 6.97
TATTTAAAATAATGTGCAAAAGAATAAATAAATAAA [TGCATGCA_negctrl_site194] | 7.23
ATTATTTTTCTATGTGTGCACGTGTGGAATGTGTCT [GTGCAC_site9507] | 10.3
ATAAAAGAATAAATAAAACACATATATATATATATA [XGTACX_negctrl_site31] | 9.43
AAAAAAAAAAAAAGTGCACACGATTTAAGGCCTATA [CACACA_site2823] | 10.9
TATATATATAAATGAATGCACTTTAGAAAAAAGTAC | 8.52
TACTTTTATATAGAAAGTACATACAATTCATAGAAT [XGTACX_site2182] | 6.98
TAATTATGCAGACACACACACACACCCAACTAAAAA [CACACA_site2569] | 7.27
GAACAAATTAAATAGGTGCATTAACATGTTCTATTT [GTGCAC_site9729] | 10.4
TATATAAAAAATAGGTGGTCAACTTAAATATTTTAT [XGTACX_site4495] | 7.16
GAAATTTCCCATATTACACACATACTATGATATATA [CACACA_site5987] | 7.12
GTACATTGTAAGGATGGAAAAGCTAAACATTATAAT [XGTACX_negctrl_site339] | 6.99
CCATTAAGACACATTGCACACGTGCACCCATAGAAA [CACACA_site4388] | 12.4
ACATAAAATTGTTAAAAAATTGTATAAATAATACAT [XGTACX_negctrl_site557] | 6.81
GTATTATATATATAGGTGCATATATATATATAAATA [GTGCAC_site9787] | 10.8
AGTAGGCATATTGGTTGTACAAAAAAATTATGCACC [XGTACX_site8925] | 10.3

Sequence | gcPBM binding intensity (ln)
AATACAATTTTTAACACACACACAATAATACAGATA [CACACA_site4823] | 7.17
AGGTGCAAAAATAAAACATGCAAAAATAAAAATGAA [TGCATGCA_site502] | 9.93
TAATAAAAAAAGTGCACACACATAATATATATATAT [CACACA_site3340] | 10.4
TTTATGCACGCGTGCACACACATATGAAAAAAGGTA [CACACA_site3315] | 10.4
TAATATTTATGTTAATGTACAAAAAAACAAAACAAA [XGTACX_site301] | 7.09
AAAATTAATATCTTGGTGCATTTTTTAATATTATTA [GTGCAC_site9638] | 10
TAGAATAAGATAGATATACACACCATTATAAATATA [CACACA_site2500] | 6.78
TTATAAAGAATTAGGAGTACAAATGCATATATAATA [XGTACX_site6580] | 7.3
TAAGTATAATATTGATGTACATATAATAACTTGTAT [XGTACX_site417] | 7.03
TATATATTAATCAAAGTGCAATAATAAAATAAAAGT [GTGCAC_site9490] | 8.38
TTAAAGTTACATTCGACACACACATAACAACTAAAT [CACACA_site9130] | 7.1
TAATATAATGATGCAGTGCATATGTTAAAATGAAAA | 8.72
AGTATAAATAAATCATAAACATATATATATATATAT [GTGCAC_negctrl_site356] | 9.25
AAATAGTTGTTAAAGGTGCACAATATGGATATAAGA | 11.2
TTTGTTTGGTTTTGGTGTACTTTTTTTTTTTTTTCT [XGTACX_site2050] | 7.16
TTTTTTTTTTTTTTTGTGCACAATATAATTTTTAAT [GTGCAC_site9747] | 8.64
TAAAAAATAAGATATACACACATATATTTATTTATA [CACACA_site7158] | 6.72
TTTTTTATTAAATATATATAATAATAATAATTTGTA [CACACA_negctrl_site1719] | 6.88
AAATATTATAAAAAGGTGCATTTTTATTATATGAGT | 11
AAAAAATAAGATTGTACACACATAAATTCTTTGTCA [CACACA_site2089] | 6.85

Sequence | gcPBM binding intensity (ln)
AATATTACAATTTGGTGTACAGGTGCACATGCCTCA [XGTACX_site1730] | 11.5
ATATGTAAAATATGGTGTACAATCAAATAAAAAAAA [XGTACX_site6270] | 7.16
GTAAGAAAGAAAGGAAGTACGTAAGAAAGTAAGAAC [XGTACX_site1239] | 7.27
TGTGTTCATATATGCACACGCATATATATTATTGTT [CACACA_site3822] | 7.02
CCTAATTTTATTAGGGTGCATTTTTAGTTAAATATA | 11.2
TATATATATATATATGCATGTACATATATTTGTTAT [TGCATGCA_site379] | 9.76
TTTTTTTGTTTTGTTTTTTTTTTTTTTTTTTTTTTG [CACACA_negctrl_site570] | 6.76
TATATATATACTTAATGTACATATATATATATATAT [XGTACX_site3102] | 9.75
TATTAATATATAGTAGTGCAATAAAGATATACTGAA | 8.3
AGCACACGCAGACACACACACACACGCACACGCACA [CACACA_site6306] | 8.43
TTTGCACCGTTTAAGTGTACAGAATTATGACATATA [XGTACX_site6735] | 11.2
TGTGTATAAGTCACTTGTACTAGTAGTAAAAAAAAA [XGTACX_site4341] | 6.85
AAAAAAAAAAATATATTATTTTACTTGTTTATTTTA [CACACA_negctrl_site1447] | 6.68
ATATATATTATGTGTGTGCACTTTTGTTATTATTAT | 10.4
GATATATAAACATATACACACAAAAACATATTTATA [CACACA_site6734] | 6.98
GCATATTTTATAATTTTACACACCATATAAAATAAT [CACACA_site8904] | 7.2
TTTTTATTTATATGATACTTATATATATATATATAT [CACACA_negctrl_site462] | 9.5
GCTGAAAGGATAAAGGTGCATATTTTTTAAAAAATT [GTGCAC_site9487] | 11.2
ATAATAAAAATAAGAGAATAAAAATGCAATTTAATG [CACACA_negctrl_site878] | 6.81
